JMJD2A Tudor inh – inhibitors of human JMJD2A Tudor domain; O75164; AlphaScreen JMJD2A-Tudor / H3K4me3 peptide binding; Potency, µM (titrated, usually from 114 µM), inactives show at the top dose activity change, negative = inhibition, actives largely listed as inhibitors; 4.4% of 390,000 active; also: % is scaled to controls: 0 for no effect and ±100 for the full control effect; nearly all actives have a fitted effect of over 50% in size
BAZ2B inh – blocks human BAZ2B; 4.4% of 360,000 active; Q9UIF8; AlphaScreen BAZ2B-H3K14Ac peptide displacement; Potency, µM (series often up to 114 µM), inactives show at the top dose activity change, negative = inhibition, actives largely listed as inhibitors; AID 504333; also: % is scaled to controls: 0 for no effect and ±100 for the full control effect; nearly all actives have a fitted effect of over 60% in size
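Protein-peptide AlphaScreen: BAZ2B 50 nM, b-H3K14Ac 50 nM, 1x PBS pH 7.4 + 0.01% Tween-20. Preincubation 30 min RT; cpd 30 min RT (top 110 uM); beads 20 min RT, light-protected.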
G9a block – inhibitors of human histone lysine methyltransferase G9a | Q96KQ7 | G9a H3K9 monomethylation, AlphaScreen, 2 h | Potency, µM (series often up to 102 µM), inactives show top-dose activity, negative = inhibition, most hits filed as inhibitors | 8.8% of 350,000 active | AID 504332; also: % is scaled to controls: 0 for no effect and ±100 for the full control effect; nearly all actives have a fitted effect of over 75% in size
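Enzyme 20 nM + cpd, 15 min RT; add b-H3K9 pep 500 nM / SAM 20 uM; 2 h RT; anti-H3K9me1 Ab 0.5 ug/mL + SA donor / anti-rabbit acceptor beads 20 ug/mL each, 10 min; AlphaScreen read.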
HP1b chromo inh – blocks HP1-beta chromodomain binding to methylated histone tails; AlphaScreen HP1-beta / biotin-H3K9me3 peptide binding; 0.56% of 390,000 active; AID 540317; P83916; Potency, µM (highest dose often 114 µM), for inactives: at the highest dose activity change, negative = inhibition, actives largely listed as inhibitors; also: nearly all actives have a fitted effect of over 70% in size
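AlphaScreen: HP1-beta (50 nM) preformed 30 min with biotin-H3(1-18)K9me3 peptide (50 nM) in PBS pH 7.4, 0.01% Tween-20. Compound added for 30 min at RT, then streptavidin donor/nickel chelate acceptor beads (10 ug/mL) for 30 min.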
L3MBTL1 block – blocks human L3MBTL1; Q9Y468; AlphaScreen L3MBTL1–H3K9me1 peptide binding; Potency, µM (titrated, usually from 57.1 µM), without a hit: at the top dose activity, negative = inhibition, hits mostly inhibitors; 0.66% of 230,000 active; AID 485360; also: % is scaled to controls: 0 for no effect and ±100 for the full control effect; nearly all actives have a fitted effect of over 60% in size
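AlphaScreen assay: L3MBTL1 (50 nM final) was preincubated 30 min at room temperature with biotinylated H3(1-15)K9me1 peptide (75 nM final), then 30 min with library compounds; streptavidin donor and nickel chelate acceptor beads (10 ug/mL final) added, 30 min dark.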
Numbers without * were called inactive; ! = not active in a repeat; [ ] = dose if it differs, or a comment. A selection: hits, their analogues and other compounds. The true share with any hit is near 11%. Calls follow the shape of the dose curve; as a rule, active = well fitted inhibition curve with a large enough effect; inconclusive = small, poorly fitted or top-dose-only effect; inactive = no such curve, though single readings can be large or run the other way. Potency is read from the fitted curve at half-maximal effect.

How did COC(=O)c1scc(-c2ccc(C)cc2)c1S(=O)(=O)Nc1ccc(NC(C)=O)cc1 do in these assays?
JMJD2A Tudor inh: -11%; BAZ2B inh: -14%; G9a block: 14%[59 µM]; HP1b chromo inh: -2%

What do the screens show for `CC(=O)N1CCN(Cc2nc3cc(NC(=O)COc4cccc(C)c4)ccc3n2C)CC1`?
JMJD2A Tudor inh: -21%; BAZ2B inh: inconclusive; G9a block: 6.3µM*; HP1b chromo inh: 10%

What do the screens show for `O=c1c2c(-c3ccccc3)csc2ncn1/N=C/c1cccc([N+](=O)[O-])c1O`?
JMJD2A Tudor inh: 79µM*; BAZ2B inh: 50µM*; G9a block: 40µM*; HP1b chromo inh: -16%

What do the screens show for `CCN1CCN(C2=CC3=CC(=C(C#N)C#N)CCC3CC2)CC1` (stereo unspecified)?
JMJD2A Tudor inh: 9%; BAZ2B inh: -25%; G9a block: 45µM*; HP1b chromo inh: 50%

What do the screens show for `CC(=NNC(=S)N1CCN(c2ccccn2)CC1)c1ccccn1`?
JMJD2A Tudor inh: 56µM*; HP1b chromo inh: inconclusive

How did CC1(C)Cc2[nH]c(=S)c(C#N)cc2CO1 do in these assays?
JMJD2A Tudor inh: 6.3µM*; BAZ2B inh: 25µM*; G9a block: 0.71µM*; HP1b chromo inh: -19%; L3MBTL1 block: 5%

Results for O=C(CSc1ncc(-c2ccccc2)n1C1CCCC1)N1CCc2ccccc21 ?
JMJD2A Tudor inh: -26%; BAZ2B inh: inconclusive; G9a block: 32µM*; HP1b chromo inh: -8%; L3MBTL1 block: -10%

What do the screens show for `Cc1nnc(N/N=C/c2ccc([N+](=O)[O-])cc2)n1N`?
JMJD2A Tudor inh: -12%; BAZ2B inh: inconclusive; G9a block: 22%; HP1b chromo inh: 14%; L3MBTL1 block: inconclusive

Results for Cc1cccc(C)c1OCCOCCN1CCN(C)CC1 ?
JMJD2A Tudor inh: 13µM*!; BAZ2B inh: -29%; G9a block: -42%[59 µM]; HP1b chromo inh: 25µM*!; L3MBTL1 block: -2%

How did CC1=NS(=O)(=O)c2cc(Cl)ccc2N1 do in these assays?
JMJD2A Tudor inh: -6%; BAZ2B inh: 5%; G9a block: 2.8µM*!; HP1b chromo inh: 25%; L3MBTL1 block: 0%

What do the screens show for `Clc1cccc2c1CCN(Cc1nc(-c3cnccn3)no1)C2`?
JMJD2A Tudor inh: 0%; BAZ2B inh: -19%; G9a block: 40µM*; HP1b chromo inh: 18%; L3MBTL1 block: -3%

How did N#Cc1cnc(NN)nc1 do in these assays?
JMJD2A Tudor inh: 0.79µM*; BAZ2B inh: 22µM*; G9a block: 50µM*; HP1b chromo inh: inconclusive; L3MBTL1 block: inconclusive

Results for COc1ccc(-c2cc3c(=O)n(CC(=O)Nc4cc(C)ccc4C)ccn3n2)cc1 ?
JMJD2A Tudor inh: -11%; BAZ2B inh: -12%; G9a block: 9%[12.7 µM]; HP1b chromo inh: 29%

Results for COc1ccc(-n2ccnc(NCc3ccccc3OC)c2=O)cc1 ?
JMJD2A Tudor inh: -14%; BAZ2B inh: inconclusive; G9a block: -36%[59 µM]; HP1b chromo inh: -2%

How did Cc1ccc(OCC(=O)Nc2c(C)ccc3nsnc23)cc1 do in these assays?
JMJD2A Tudor inh: -9%; BAZ2B inh: -13%; HP1b chromo inh: 16%[57 µM]

How did Cc1ccccc1C(=O)N1CCN(CCc2ccccn2)CC1 do in these assays?
JMJD2A Tudor inh: 1%; BAZ2B inh: -3%; G9a block: 7%[59 µM]; HP1b chromo inh: 45%

What do the screens show for `CCOc1cc(CN2CCN(C(=O)c3cccc4ccccc34)CC2)ccc1OC`?
JMJD2A Tudor inh: 20µM*; BAZ2B inh: 50µM*; G9a block: 22µM*; HP1b chromo inh: inconclusive; L3MBTL1 block: -6%

How did COc1ccc(S(=O)(=O)N2CCOCC2)cc1NC(=O)CCNC(=O)c1ccc(Br)cc1 do in these assays?
JMJD2A Tudor inh: -14%; BAZ2B inh: 1%; G9a block: 16µM*; HP1b chromo inh: 8%; L3MBTL1 block: -9%

How did Cc1ccc2cc(C(c3nnnn3Cc3ccccc3)N3CCc4ccccc43)c(=O)[nH]c2c1 (stereo unspecified) do in these assays?
JMJD2A Tudor inh: inconclusive; BAZ2B inh: inconclusive; G9a block: 9%[12.7 µM]; HP1b chromo inh: -3%

Screens: PubChem, National Center for Advancing Translational Sciences (NCATS)
